Screens: PubChem BioAssay, several laboratories
Rows were chosen to be rich in hits. Some 4% of all compounds tested hit in one or more screens of this group.
GDH-TPI inh: GDH-TPI coupled enzyme inhibition counter-screen; GDH-TPI coupled enzyme counterscreen, NADH absorbance; inhibition, % at 4.8 µM; 1.2% of 360,000 active; AID 588335; in the data active means inhibition above about 30%
Mtb bLac sens: beta-lactam sensitization of Mtb H37Rv; M. tuberculosis H37Rv growth with meropenem, percent inhibition; inhibition, % at 25 µM; 0.27% of 330,000 active; AID 434955; call rule not given here;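 further: growth measured after seven days incubation then overnight dye step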
FBA Mtb inh: inhibitors of M. tuberculosis fructose-bisphosphate aldolase. purified M. tuberculosis FBA, fluorescence read-out. inhibition, % at 1 µM. 2.3% of 360,000 active; in the data active means inhibition above about 27%
UGM FP inh: blocks M. tuberculosis UGM enzyme; P9WIQ1; purified UGM, fluorescence polarization probe displacement; inhibition, % at 10 µM; 0.06% of 320,000 active; in the data active means inhibition above about 10%, passing the limit was not always enough
RecA intein inh: blocks M. tuberculosis RecA intein splicing; cell-free RecA intein splicing, fluorescence; inhibition, % (concentration not given with the values); 0.75% of 290,000 active; P9WHJ3; in the data active means inhibition above about 30%
Rv3671c protease: Rv3671c (M. tuberculosis) protease inhibition; inhibition, % at 5.96 µM; 0.048% of 320,000 active; AID 2606; in the data active means inhibition above about 38%;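 further: extracellular domain of Rv3671c used as enzyme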
Target sequence (P9WHR9 whole entry, looked up, the tested form may be a part): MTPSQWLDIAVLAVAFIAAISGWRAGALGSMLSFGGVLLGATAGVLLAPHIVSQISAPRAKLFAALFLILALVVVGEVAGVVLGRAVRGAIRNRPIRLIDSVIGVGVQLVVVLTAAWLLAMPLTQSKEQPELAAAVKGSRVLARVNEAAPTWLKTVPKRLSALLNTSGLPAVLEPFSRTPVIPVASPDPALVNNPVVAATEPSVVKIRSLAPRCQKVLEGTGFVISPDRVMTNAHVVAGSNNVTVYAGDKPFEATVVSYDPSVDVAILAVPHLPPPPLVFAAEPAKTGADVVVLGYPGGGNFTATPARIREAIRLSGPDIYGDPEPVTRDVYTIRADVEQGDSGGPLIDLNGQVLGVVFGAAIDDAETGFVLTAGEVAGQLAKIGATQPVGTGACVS
Hits are given with their value; . = inactive; / = no result given; + = active, no number.

SMILES | GDH-TPI inh | Mtb bLac sens | FBA Mtb inh | UGM FP inh | RecA intein inh | Rv3671c protease
COc1cccc(C(C)(O)c2nc(-c3cccc4cccnc34)cs2)c1 (stereo unspecified) | . | / | . | / | / | /
CN1c2ccccc2C(=O)NC1c1ccc(Cl)cc1 (stereo unspecified) | . | . | . | . | . | .
Cc1ccc(NC(=O)/C(C#N)=C/c2ccc(C)s2)c(C)c1 | . | . | . | 13.3 | . | .
Cc1cc(NS(=O)(=O)c2ccc(NC(=O)CCCOc3cccc(C)c3C)cc2)no1 | . | . | . | . | . | .
COc1cc(C2Nc3ccc4ccccc4c3C3=C2C(=O)CC(C)(C)C3)ccc1OC(C)C(=O)O (stereo unspecified) | . | . | 183 | . | . | .
CC(C#N)Sc1ncnc2sc3c(c12)CCC3 (stereo unspecified) | . | . | . | . | . | .
Cc1cccn2c(=O)c3cc(C(=O)NCCc4ccccc4)c(=N)n(CC4CCCO4)c3nc12 (stereo unspecified) | . | . | 119 | . | . | .
CCn1cc(-c2cc(C(=O)O)c3ccccc3n2)c(C)n1 | . | . | 130 | . | . | .
CCC(=O)/C=C1/Sc2ccccc2N1CC | 39.0 | . | . | . | . | .
COCCNC(=O)[C@H](C)[C@H]1C[C@]1(C)[C@H](NC(=O)OCc1ccccc1)c1ccccc1 | . | . | 168 | . | . | .
N#CC(C(=S)Nc1ccccc1)c1nc2ccccc2[nH]1 (stereo unspecified) | 61.9 | . | . | . | . | .
Nc1cc(C(=O)OCC(=O)N2CCCC2)ccc1Cl | . | . | . | . | . | .
Cc1cc(Nc2ccc3c(c2)OCCO3)c2ccccc2n1 | . | . | . | / | . | .
CCCc1c(C(=O)N/N=C/C2CC=CCC2)nnn1-c1nonc1N (stereo unspecified) | . | / | . | / | / | /
CC(C)Oc1cccc(NC(=O)C2(C)CCN2C(C)C)c1 (stereo unspecified) | . | / | . | / | / | /
CN1C(c2ccc(F)cc2)=CS/C1=C(\C#N)c1nnc2n1-c1ccccc1SC2 | 34 | . | . | . | . | .
O=C1NC(=S)N/C1=C\C=C\c1ccccc1 | 33.2 | . | . | . | . | .
Cc1ccc(-c2nc(C#N)c(N3CCCCC3)o2)cc1 | . | . | 137 | . | . | .
O=S(=O)(c1ccc(NC(=S)N/N=C/c2ccc(O)c(O)c2)cc1)N1CCOCC1 | 37 | . | . | . | . | .
O=C(OCc1ccc([N+](=O)[O-])cc1)c1cnc(Cl)c(Cl)c1 | . | . | . | . | . | .
Cc1ccc2c(c1)COc1c3ccc(C(=O)N[C@@H](CO)C(C)C)cc3nn1-2 | . | . | 32.6 | . | . | .
COCc1cc(C)nc(NCCO)c1C#N | . | . | . | . | . | .
COc1ccc(CCC(=O)Nc2ccc3c(c2)OCO3)cc1OC | . | . | . | . | . | .
COc1ccc(CCNC(=O)c2cc3c(=O)n4ccccc4nc3n(CC3CCCO3)c2=N)cc1OC (stereo unspecified) | . | . | . | . | / | .
Cc1c(CC(=O)O)c(=O)oc2c(C)c(OCc3nn[nH]n3)ccc12 | . | . | 147.4 | . | . | .
SMILES | GDH-TPI inh | Mtb bLac sens | FBA Mtb inh | UGM FP inh | RecA intein inh | Rv3671c protease
CCOC(=O)c1cc(-c2cccs2)nn1CCC#N | . | . | . | . | . | .
CC(=O)OCCn1c2nc(=O)[nH]c(=O)c-2nc2cc(C)c(C)cc21 | . | . | . | 108.3 | . | /
N#Cc1nc(-c2ccccc2)oc1N1CCCCC1 | . | . | + | . | . | .
O=C1CCCC2=C1C(c1cccnc1)Nc1ccccc1N2 (stereo unspecified) | 30.8 | . | . | . | . | .
O=C(CSc1ccc([N+](=O)[O-])cn1)Nc1nccs1 | 34 | . | . | . | . | .
CCCCCCC1CC(=CN(C)C)C(=O)O1 (stereo unspecified) | . | / | . | / | / | /
O=C(Oc1cc(Cl)ccc1Cl)C1=CC=CN2CCS(=O)(=O)N=C12 | . | . | . | . | / | .
COc1ccc(/C=C/C(=O)NC(=S)NNC(=O)Cc2cccs2)cc1 | 41 | . | . | . | . | .
COc1cccc(C(=O)OCC(=O)c2ccc(Br)s2)c1OC | . | . | . | . | / | .
COc1ccccc1NC1=C(Cl)C(=O)OC1OC(=O)c1ccco1 (stereo unspecified) | . | . | . | . | 41 | .
O=C(NCc1ccc(F)cc1)c1ccc(CS(=O)(=O)Cc2ccc(F)cc2)o1 | . | . | . | . | . | .
CSc1ncccc1C(=O)OC(C)C(=O)Nc1ccc2c(c1)OCCO2 (stereo unspecified) | . | / | . | / | / | /
COc1ccc(CNC(=O)c2ccc(=O)oc2)cc1OC | 59.6 | . | . | . | . | .
COC(=O)c1c(C(=O)OC)c(-c2ccc(OC)cc2)n2c1CS(=O)(=O)C2 | . | . | . | . | . | .
COc1ccc(/C=C(/NC(=O)c2ccc(Br)o2)C(=O)Nc2cccc(C(=O)O)c2)cc1 | 34 | / | . | / | / | /
Cc1ccc(C(=O)N/C(=C\c2ccc(-c3ccc(Br)cc3)o2)C(=O)NCCCN(C)C)cc1 | . | . | . | . | . | .
CCOC(=O)c1c[nH]n(-c2ccccc2)c1=O | . | . | . | . | . | .
CCOC(=O)c1c(C)oc2ccc(OCC(N)=O)cc12 | . | . | . | . | . | .
CC(/C=N/NC(=O)c1nnn(-c2nonc2N)c1C(C)C)=C\c1ccccc1 | 33 | . | . | . | . | .
Cc1ccc(S(=O)(=O)NCC(C)n2cncn2)cc1 (stereo unspecified) | . | . | . | . | . | .
CN(C)c1ccc(C=NCC2(O)CCOC(C)(C)C2)cc1 (stereo unspecified) | 47.7 | . | . | . | . | .
O=C(NCCN1CCOCC1)c1cc2ccccc2[nH]1 | . | . | . | . | . | .
Cc1ccc(C(=O)N/C(=C\c2ccc(-c3cccc([N+](=O)[O-])c3)o2)C(=O)NCCCN(C)C)cc1 | 58.6 | . | . | . | . | .
Clc1ccc2c(c1)-c1ccccc1C1=NCCN12 | . | / | 51.5 | / | / | /
CCCCOc1ccc(C(=O)N/C(=C/C=C/c2ccccc2)C(=O)NCCO)cc1 | 31.1 | . | . | . | . | .
CCCC(C)CO (stereo unspecified) | . | . | . | . | / | .
